The source of these data is PubChem BioAssay (NCATS).

Each structure is given as a SMILES string. Records with an inconclusive call do not appear. Activity calls are given as the source filed them. Calls come from the whole dose curve; as a rule, active = well fitted cell-killing curve with a large enough effect; inconclusive = small, poorly fitted or top-dose-only effect, or effect the other way; inactive = no such curve, though single readings can be large or run the other way.
Potency is the fitted concentration of half-maximal effect.

This assay is described as follows: Quantitative High-Throughput drug screen in 47 multiple myeloma cell lines against the NCATS MIPE library collection: Karpas25_ECACC cell viability assay (AID 1918968; note: nearly all actives have a fitted effect of over 35% in size). Particulars: Karpas25 myeloma viability, CellTiter-Glo ATP, 48 h; series mostly up to 45.8 µM; viability (% of control): at the top concentration. An excerpt:
PI: Beverly A. Mock Ph.D.
Laboratory of Cancer Biology and Genetics,
Center for Cancer Research, National Cancer Institute,
National Institute of Health, Bethesda, Maryland
Drug resistance and disease progression are common in multiple myeloma (MM) patients, underscoring the need for new therapeutic combinations. […] We hypothesized that effective combinations would reduce MYC expression and enhance p16 activity. […] These preclinical data identify potentially useful drug combinations for evaluation in drug-resistant MM and reveal potential mechanisms of combined drug sensitivity.
Described herein is the primary MIPE qHTS used to cherrypick compounds. Validated compounds were then further tested for potential synergistic activiy.
[1] Peat TJ, Gaikwad SM, Dubois W, Gyabaah-Kessie N, Zhang S, Gorjifard S, Phyo Z, Andres M, Hughitt VK, Simpson RM, Miller MA, Girvin AT, Taylor A, Williams D, D'Antonio N, Zhang Y, Rajagopalan A, Flietner E, Wilson K, Zhang X, Shinn P, Klumpp-Thomas C, McKnight C, Itkin Z, Chen L, Kazandijian D, Zhang J, Michalowski AM, Simmons JK, Keats J, Thomas CJ, Mock BA. Drug combinations identified by high-throughput screening promote cell cycle transition and upregulate Smad pathways in myeloma. Cancer Lett. 2023 Aug 1;568:216284. doi: 10.1016/j.canlet.2023.216284. Epub 2023 Jun 24. PMID: 37356470; PMCID: PMC10408729.
SEQUENCE No. (e.g., 1, 2, 3, etc.); […] (e.g., Cells, Incubation, Reagent, etc.); VALUE and DESCRIPTION.
1; Cells; 5 uL; white, solid bottom 1536-well Greiner assay plate.
2; Compounds; 23 nL; Kalypsis pin tool (Wako USA) equipped with a 1536-well pin head to transfer to the assay plates.
3; Incubation; 48 hours; 37C incubation.
4; Reagent;5uL; CellTiter Glo (Promega).
5; Detector; 425V; Luminescence; Viewlux PerkinElmer.
NOTES (numbers refer to Sequence numbers above)
1. The cell-based screening methods employed in this study were like those previously published. Briefly, the corresponding myeloma cell lines were screened in 1,536-well plates with 500 cells, 5-uL per well for inhibition of cell viability (assessed by measuring ATP levels with CellTiterGlo).
2. NCATS MIPE 4.0 library of approved and investigational drugs were added using the Kalypsis pin tool. Wells treated with DMSO only for 100% viability and media only wells for 0% viability were used as controls.
3. The assay plates were covered and incubated for 48 hours in a 37C, 5% CO2 incubator with controlled humidity.
4. After 48 hours, CellTilter-GloTM luminescent substrate mix (Promega) reagent was added to the assay plate and plates we incubated for 5 min at room temperature.
5. Signal was measured as median relative luminescence units on a ViewLux (PerkinElmer) multiplate reader.
[1] Heske CM, Davis MI, Baumgart JT, Wilson K, Gormally MV, Chen L, Zhang X, Ceribelli M, Duveau DY, Guha R, Ferrer M, Arnaldez FI, Ji J, Tran HL, Zhang Y, Mendoza A, Helman LJ, Thomas CJ. Matrix Screen Identifies Synergistic Combination of PARP Inhibitors and Nicotinamide Phosphoribosyltransferase (NAMPT) Inhibitors in Ewing Sarcoma. Clin Cancer Res. 2017 Dec 1;23(23):7301-7311. doi: 10.1158/1078-0432.CCR-17-1121. Epub 2017 Sep 12. PMID: 28899971; PMCID: PMC6636827.
Consider `CC1(C)CCC[C@@]2(C)[C@@H]1CC[C@@]1(C)OC(=O)C[C@H]21`, for which the “viability (% of control)” value was 105% (inactive).
With `CC1(C)CCC2=C(O1)c1ccccc1C(=O)C2=O`, the Potency is 5.9 µM (active).
Same read-out and setting: then `COc1ccc(C2CC(c3ccccc3)=NN2c2ccc(S(N)(=O)=O)cc2)cc1` (stereo not given), with 16.6 µM (active); and `CO[C@H]1C[C@@H]2CC[C@@H](C)[C@@](O)(O2)C(=O)C(=O)N2CCCC[C@@H]2C(=O)O[C@H]([C@H](C)C[C@@H]2CC[C@H](OCCO)[C@H](OC)C2)CC(=O)[C@H](C)C=C(C)[C@@H](O)[C@@H](OC)C(=O)[C@H](C)C[C@H](C)C=CC=CC=C1C`, with 1.05 µM (active).
`CN1[C@@H]2CCC[C@@H]1CC(NC(=O)c1nn(C)c3ccccc13)C2` (stereo not given in full): the “viability (% of control)” value is 106% (inactive).
In the case of `COc1ccc(-c2cc(=O)c3c(O)cc(O)cc3o2)cc1O`, the Potency is 3.72 µM (active).
For `O=c1c(O)c(-c2ccc(O)cc2)oc2cc(O)cc(O)c12`, the Potency was 9.35 µM (active).
Consider `NS(=O)(=O)c1cccc2c1C(=O)c1cccc(O)c1C2=O`, for which the Potency is 0.132 µM (active).
Regarding `Cc1nc(N)sc1-c1ccnc(Nc2ccc(N3CCOCC3)cc2)n1`, the Potency was 5.9 µM (active).
On to `CCCCCCCCCCCC1=C(O)C(=O)C=C(O)C1=O`, for which the Potency was 2.96 µM (active).
Turning to `NC1=N[C@@]2(c3cc(NC(=O)c4ccc(F)cn4)ccc3F)COC[C@@H]2CS1`, the Potency is 14.8 µM (active).
Still for that read-out and setting: the value for `O=C(O)c1c(Cl)c(Cl)c(Cl)c(Cl)c1-c1c2cc(I)c(=O)c(I)c-2oc2c(I)c(O)c(I)cc12` was 7.43 µM (active).
In the case of `Clc1ccc(-c2nc3sccn3c2C=NOCc2ccc(Cl)c(Cl)c2)cc1`, the “viability (% of control)” value was 122% (inactive).
Take `CC(C)C[C@H](CC(=O)O)C(=O)N[C@@H](Cc1c[nH]c2ccccc12)C(=O)N[C@@H](C)c1ccccc1`: the “viability (% of control)” value is 117% (inactive).
On to `Cc1[nH]c(C=C2C(=O)Nc3ccc(S(=O)(=O)Cc4c(Cl)cccc4Cl)cc32)c(C)c1C(=O)N1CCC[C@H]1CN1CCCC1`, for which the Potency is 2.96 µM (active).
The same measure, in the same setting: then `O=C1NC(=O)C(=Cc2ccc3c(c2)OC(F)(F)O3)S1`, with 18.7 µM (active).
Take `CN1C[C@H]2c3ccccc3Oc3ccc(Cl)cc3[C@@H]2C1`: the “viability (% of control)” value is 76.7% (inactive).
Consider `O=c1cc(N2CCOCC2)oc2c(-c3cccc4c3sc3ccccc34)cccc12`, for which the Potency was 4.18 µM (active).
Turning to `COc1cc(O)c2c(c1)C(=O)c1cc(C)cc(O)c1C2=O`, the “viability (% of control)” value was 97.2% [at 23.2 µM] (inactive).
In the case of `CC#CCn1c(N2CCC[C@@H](N)C2)nc2c1c(=O)n(Cc1nc(C)c3ccccc3n1)c(=O)n2C`, the Potency was 14.8 µM (active).
For the molecule `CCC(CC)[C@H](NC(C)=O)[C@@H]1[C@H](O)[C@@H](C(=O)O)C[C@@H]1N=C(N)N`, the “viability (% of control)” value was 101% (inactive).
As to `COc1cc2ncnc(-n3nc(-c4ccccn4)nc3N)c2cc1OC`, the Potency is 0.743 µM (active).
Still for that read-out and setting: then `Cc1cc(OCCCc2c(C(=O)O)n(Cc3cccnc3)c3c(-c4c(COc5ccc(N6CCN([S+](C)(=O)[O-])CC6)cc5)nn(C)c4C)cccc23)cc(C)c1Cl`, with 20.9 µM (active).
The same measure, in the same setting: the value for `Cc1ccc(F)c(NC(=O)Nc2ccc(-c3cccc4[nH]nc(N)c34)cc2)c1` was 26.4 µM (active).
Regarding `COC(=O)N[C@H](C(=O)N1CCC[C@@H]1c1ncc(-c2ccc(-c3ccc(-c4cnc([C@@H]5CCCN5C(=O)[C@@H](NC(=O)OC)C(C)C)[nH]4)cc3)cc2)[nH]1)C(C)C`, the Potency was 23.5 µM (active).
For `Cc1cnc(C(=O)O)c[n+]1[O-]`, the “viability (% of control)” value is 107% (inactive).
With `CC=CCC=CCCC(=O)[C@H]1O[C@@H]1C(N)=O`, the Potency is 18.7 µM (active).
As for `COc1ccc(-c2nc(N3CCOCC3)c3sc(CN(C)c4ncc(C(=O)NO)cn4)cc3n2)cn1`, the “viability (% of control)” value is 0.468% (inactive).
In the case of `CC[C@@]1(O)C[C@H](O[C@H]2C[C@H](N(C)C)[C@H](O[C@H]3C[C@H](O)[C@H](O[C@H]4CCC(=O)[C@H](C)O4)[C@H](C)O3)[C@H](C)O2)c2c(cc3c(c2O)C(=O)c2c(O)cccc2C3=O)[C@@H]1C(=O)OC`, the Potency was 0.372 µM (active).
The same measure, in the same setting: then `C=C1C(=O)OC(CCCCCCCC)C1C(=O)O` (stereo not given), with 26.4 µM (active).
The same measure, in the same setting: the value for `O=c1cc(-c2ccc(O)cc2)oc2cc(O)cc(O)c12` was 10.5 µM (active); that for `NC(=O)NN=Cc1ccc([N+](=O)[O-])o1` was 16.6 µM (active).
With `CC(=NNC(=S)N1CCC1)c1ccccn1`, the “viability (% of control)” value is 4.08% (inactive).
`C[C@]12CC[C@@H]3c4ccc(O)cc4CC[C@H]3[C@H]1C[C@@H](O)[C@H]2O`: the “viability (% of control)” value was 108% (inactive).
As to `C[C@H](NC(=O)c1sccc1OCc1ccc(Cl)cc1)c1ccccc1`, the Potency was 16.6 µM (active).
In the case of `Cc1c(O)cccc1C(=O)N[C@@H](CSc1ccccc1)[C@H](O)CN1C[C@H]2CCCC[C@@H]2C[C@@H]1C(=O)NC(C)(C)C`, the Potency is 14.8 µM (active).
Regarding `Cc1ccccc1C(C(=O)NC1CCCCC1)N(C(=O)Cn1ccnc1C)c1cccc(F)c1` (stereo not given), the Potency is 18.7 µM (active).
Regarding `N#CC(=C(N)Sc1ccccc1N)C(C#N)=C(N)Sc1ccccc1N`, the Potency is 8.33 µM (active).
Still for that read-out and setting: then `Cc1nnc(C(C)C)n1C1C[C@H]2CC[C@@H](C1)N2CC[C@H](NC(=O)C1CCC(F)(F)CC1)c1ccccc1` (stereo not given in full), with 18.7 µM (active).
For the molecule `O=c1cc(CN2CCOCC2)occ1OCCCCCSc1ccnc2cc(C(F)(F)F)ccc12`, the Potency was 0.743 µM (active).
